Assay results as given in PubChem BioAssay (Tox21).
Unmarked numbers belong to inactive results. Records with an inconclusive call do not appear. Where a call stands in place of a potency, no number is given. Active and inactive are the calls of the source. Unless noted, calls come from the whole dose curve; as a rule, active = well fitted curve in the direction sought with a large enough effect in the repeat runs; inconclusive = weak or mixed curves; inactive = no such curve, though single readings can be large; an effect the other way counts as inactive or inconclusive.

Tests used:
[1] = qHTS assay to identify small molecule antagonists of the androgen receptor (AR) signaling pathway using the MDA cell line in the presence of 0.5 nM R1881 - cell viability counter screen (AID 1259242); note: nearly all actives have a fitted effect of over 45% in size
Outline: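 Cytotoxicity toward MDA-kb2 cells is measured by CellTiter-Fluor live-cell protease fluorescence after 16 hr compound exposure at 37C in the presence of 0.5 nM R1881 stimulator.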

[2] = target: Androgen receptor (Homo sapiens) (UniProt P10275); experiment: qHTS assay to identify small molecule antagonists of the androgen receptor (AR) signaling pathway using the MDA cell line in the presence of 0.5 nM R1881 (AID 1259243); note: nearly all actives have a fitted effect of over 50% in size; note: potency is the fitted concentration of half-maximal effect
Chain of Androgen receptor (Homo sapiens) (P10275 whole entry, looked up): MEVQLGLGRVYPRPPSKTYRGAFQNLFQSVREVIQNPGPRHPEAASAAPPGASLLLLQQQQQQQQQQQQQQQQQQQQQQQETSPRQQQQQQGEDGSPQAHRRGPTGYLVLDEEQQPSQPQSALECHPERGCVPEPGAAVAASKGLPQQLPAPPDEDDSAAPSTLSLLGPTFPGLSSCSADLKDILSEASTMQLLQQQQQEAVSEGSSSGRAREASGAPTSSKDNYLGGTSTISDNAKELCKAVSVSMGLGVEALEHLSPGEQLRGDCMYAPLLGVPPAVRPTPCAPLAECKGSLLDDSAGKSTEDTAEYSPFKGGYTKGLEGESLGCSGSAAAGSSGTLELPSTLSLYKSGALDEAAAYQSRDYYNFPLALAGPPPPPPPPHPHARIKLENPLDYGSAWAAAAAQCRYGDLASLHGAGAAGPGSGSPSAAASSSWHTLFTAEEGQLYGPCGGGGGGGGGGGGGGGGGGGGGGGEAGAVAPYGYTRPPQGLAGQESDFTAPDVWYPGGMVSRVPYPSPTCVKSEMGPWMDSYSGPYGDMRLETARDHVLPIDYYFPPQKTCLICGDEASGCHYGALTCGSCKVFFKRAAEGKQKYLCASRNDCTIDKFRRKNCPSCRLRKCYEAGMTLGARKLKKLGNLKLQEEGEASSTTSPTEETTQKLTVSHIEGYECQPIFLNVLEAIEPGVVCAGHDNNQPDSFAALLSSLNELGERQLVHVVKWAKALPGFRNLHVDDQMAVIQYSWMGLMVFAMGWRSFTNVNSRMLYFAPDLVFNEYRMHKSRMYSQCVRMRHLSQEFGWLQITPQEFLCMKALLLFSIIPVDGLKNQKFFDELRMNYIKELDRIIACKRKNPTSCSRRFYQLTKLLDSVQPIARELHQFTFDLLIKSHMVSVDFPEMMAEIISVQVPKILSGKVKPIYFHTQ
Outline: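 Steps: seed MDA-kb2 cells, incubate 5 hr at 37C; pin-transfer compounds in DMSO; add R1881 to 0.5 nM final; incubate 16 hr; add ONE-Glo, wait 30 min at room temperature; read luminescence.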

[3] = target: Estrogen receptor (Homo sapiens) (UniProt P03372); experiment: qHTS assay to identify small molecule antagonists of the estrogen receptor alpha (ER-alpha) signaling pathway using the BG1 cell line in the presence of 0.1 nM 17-beta-estradiol (AID 1259244); note: nearly all actives have a fitted effect of over 50% in size; note: potency is the fitted concentration of half-maximal effect
Chain of Estrogen receptor (Homo sapiens) (P03372 whole entry, looked up): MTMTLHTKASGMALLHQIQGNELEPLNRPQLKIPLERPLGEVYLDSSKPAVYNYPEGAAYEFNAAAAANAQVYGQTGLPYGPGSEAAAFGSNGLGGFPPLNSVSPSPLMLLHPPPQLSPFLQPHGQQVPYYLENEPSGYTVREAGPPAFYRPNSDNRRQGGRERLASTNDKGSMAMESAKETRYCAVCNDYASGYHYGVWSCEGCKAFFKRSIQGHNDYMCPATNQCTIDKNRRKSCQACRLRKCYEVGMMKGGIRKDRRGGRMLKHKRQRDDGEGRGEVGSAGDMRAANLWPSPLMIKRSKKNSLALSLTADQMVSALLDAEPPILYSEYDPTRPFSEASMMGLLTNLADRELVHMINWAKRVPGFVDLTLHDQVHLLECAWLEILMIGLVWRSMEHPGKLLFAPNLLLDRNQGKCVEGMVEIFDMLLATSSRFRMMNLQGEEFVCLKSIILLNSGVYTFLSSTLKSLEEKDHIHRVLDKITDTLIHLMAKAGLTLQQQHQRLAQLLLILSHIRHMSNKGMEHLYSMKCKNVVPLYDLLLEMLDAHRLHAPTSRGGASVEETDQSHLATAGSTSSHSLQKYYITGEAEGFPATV
Outline: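 After 5 days in hormone-depleted medium (charcoal-stripped serum, no phenol red), VM7Luc4E2 cells were seeded, incubated 24 h, then co-treated with compound and 0.1 nM (final) estradiol for 22 h before luminescence detection.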

[4] = qHTS assay to identify small molecule HDAC inhibitors (AID 1259364); note: top concentration of the series differs between compounds; nearly all actives have a fitted effect of over 45% in size
Outline: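 Homogeneous cell-based luminescent assay of endogenous class I/II HDAC activity; HCT-116 cells, 2 h compound exposure, 30 min HDAC-Glo development at RT.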

[5] = qHTS assay to identify small molecule HDAC inhibitors - cell viability counter screen (AID 1259365); note: series mostly up to about 92 µM; nearly all actives have a fitted effect of over 50% in size
Outline: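 HCT-116 (wild type), 1,500 cells/well, overnight 37C/5% CO2; compound in DMSO 2hr; CellTiter-Glo 30min RT; luminescence read.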

[6] = qHTS assay to identify small molecule agonists of the sonic hedgehog signaling (Shh) pathway - cell viability counter screen (AID 1259366); note: nearly all actives have a fitted effect of over 50% in size; note: potency is the fitted concentration of half-maximal effect
Outline: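 CellTiter-Fluor fluorescence read-out, 1 hr at 37C, added after 23hr compound exposure. Cells: 3T3 Gli1-Luc, an NIH/3T3 clone with stably integrated Gli1-Luc reporter, plated 4hr before compound.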

[7] = qHTS assay to identify small molecule antagonists of the sonic hedgehog signaling (Shh) pathway - cell viability counter screen (AID 1259367); note: nearly all actives have a fitted effect of over 55% in size; note: potency is the fitted concentration of half-maximal effect
Outline: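 NIH/3T3-derived Gli1-Luc reporter cells, 2,000/well, plated 4 hr before compound addition, then stimulated with conditioned medium for 24 hr at 37C. Viability measured in the same wells by CellTiter-Fluor fluorescence, reagent added at 23 hr for 1 hr.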

[8] = qHTS assay to identify small molecule agonists of the sonic hedgehog signaling (Shh) pathway (AID 1259368; calls by dose curve;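 note: NIH/3T3-derived 3T3Gli1-Luc cells carrying a stable Gli1-driven firefly luciferase reporter; series mostly up to about 92 µM; nearly all actives have a fitted effect of over 15% in size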)
Outline: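 Steps: seed 3T3 Gli1-Luc cells, incubate 4 hr at 37 C, pin-transfer compounds in DMSO alongside a positive control, incubate 24 hr, add luciferase detection reagent, wait 30 min at room temperature, read luminescence.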

[9] = qHTS assay to identify small molecule antagonists of the sonic hedgehog signaling (Shh) pathway (AID 1259369; calls by dose curve; note: nearly all actives have a fitted effect of over 45% in size; note: potency is the fitted concentration of half-maximal effect)
Outline: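 Inhibition of Shh signalling is measured as reduced Gli1-response-element firefly luciferase output in an NIH/3T3-derived stable reporter clone stimulated with conditioned medium for 24hr.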

[10] = qHTS assay to identify small molecule agonists of the androgen receptor (AR) signaling pathway in the presence of an antagonist - cell viability counter screen (AID 1259379);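 note: MDA-kb2 human breast cancer cells carrying an MMTV luciferase reporter; series mostly up to about 92 µM; nearly all actives have a fitted effect of over 25% in size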
Outline: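 Fluorescence from CellTiter-Fluor, added after 15 hr and read 1 hr later, gave cell viability. Cells were MDA-kb2 exposed to compounds (15 concentrations) in the presence of 3.0uM nilutamide at 37C, 0% CO2.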

[11] = qHTS assay to identify small molecule agonists of the estrogen receptor beta (ER-beta) signaling pathway - cell viability counter screen (AID 1259380); note: nearly all actives have a fitted effect of over 30% in size
Outline: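 Same-well viability counter screen. Cells: ER-beta-UAS-bla HEK293T, plated 6 hr before compound, in 2% charcoal-stripped FBS. Compound exposure 16 hr, 37C; viability by CellTiter-Glo luminescence after 30 min at room temperature.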

[12] = qHTS assay to identify small molecule antagonists of the estrogen receptor beta (ER-beta) signaling pathway - cell viability counter screen (AID 1259382); note: series mostly up to about 92 µM; nearly all actives have a fitted effect of over 55% in size
Outline: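 Following a 6 hr plating period, HEK293T cells carrying a UAS-driven beta-lactamase reporter under ER-beta control received compounds and 1nM E2 (final). After 16 hr at 37C and 2 hr substrate loading, CellTiter-Glo luminescence indicated viability.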

[13] = target: Estrogen receptor (Homo sapiens) (UniProt P03372); experiment: qHTS assay to identify small molecule agonists of the estrogen receptor alpha (ER-alpha) signaling pathway in the presence of an antagonist (AID 1259383; calls by dose curve; note: top concentration of the series differs between compounds; nearly all actives have a fitted effect of over 15% in size)
Outline: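 Cells are hormone-deprived for 5 days (charcoal-stripped FBS, no phenol red), plated for 24hr, spiked with 10.0nM ICI-182,780, then dosed at 15 concentrations. After 22hr at 37C, ONE-Glo luminescence reports ERE-luciferase activity.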

[14] = qHTS assay to identify small molecule agonists or antagonists of the thyroid stimulating hormone receptor (TSHR) signaling pathway - wild type cell line counter screen (AID 1259384; calls by dose curve)
Outline: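 Wild-type Hek293 cells, 800/well, 18 h at 37C, then compound with Ro20-1724 for 30 min RT. cAMP by HTRF (cAMP-d2/anti-cAMP cryptate), 1 h RT, fluorescence read. 15 concentrations, triplicates.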

[15] = qHTS assay to identify small molecule agonists of the estrogen receptor alpha (ER-alpha) signaling pathway in the presence of an antagonist - cell viability counter screen (AID 1259386);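 note: series mostly up to about 92 µM; cells exposed to compounds for 22 h at 37 °C before the viability read; nearly all actives have a fitted effect of over 30% in size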
Outline: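 Cells are starved of estrogens for 5 days in charcoal-stripped serum, seeded for 24hr and co-treated with ICI-182,780 (10.0nM final) and test compounds. After 22hr at 37C, viability is read as CellTiter-Fluor fluorescence.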

[16] = target: Estrogen receptor beta (Homo sapiens) (UniProt Q92731); experiment: qHTS assay to identify small molecule agonists of the estrogen receptor beta (ER-beta) signaling pathway (AID 1259377; active = well fitted activation curve with a large enough effect in the signal ratio in the repeat runs, not every such curve was filed as active; the % refers to the signal ratio)
Chain of Estrogen receptor beta (Homo sapiens) (Q92731 whole entry, looked up): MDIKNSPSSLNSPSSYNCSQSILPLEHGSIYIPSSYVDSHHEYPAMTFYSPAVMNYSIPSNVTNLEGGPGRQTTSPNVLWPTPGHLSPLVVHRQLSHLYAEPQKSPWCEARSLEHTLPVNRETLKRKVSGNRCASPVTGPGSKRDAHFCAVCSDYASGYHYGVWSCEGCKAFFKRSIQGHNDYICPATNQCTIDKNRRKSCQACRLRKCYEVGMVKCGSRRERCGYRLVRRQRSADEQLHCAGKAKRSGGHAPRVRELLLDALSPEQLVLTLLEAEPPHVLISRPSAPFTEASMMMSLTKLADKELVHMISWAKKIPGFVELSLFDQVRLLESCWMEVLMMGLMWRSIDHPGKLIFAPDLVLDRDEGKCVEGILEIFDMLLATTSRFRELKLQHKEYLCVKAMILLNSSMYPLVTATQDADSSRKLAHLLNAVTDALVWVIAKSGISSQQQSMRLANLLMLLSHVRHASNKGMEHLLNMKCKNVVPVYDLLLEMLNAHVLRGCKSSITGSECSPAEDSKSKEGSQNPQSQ
Outline: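 Beta-lactamase reporter readout: fluorescence of LiveBLAzer B/G FRET substrate after 2 h at room temperature, following 16 h compound treatment of ER-beta-UAS-bla HEK293T cells at 37C in 2% charcoal-stripped FBS medium.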

[17] = target: Estrogen receptor beta (Homo sapiens) (UniProt Q92731); experiment: qHTS assay to identify small molecule antagonists of the estrogen receptor beta (ER-beta) signaling pathway (AID 1259378; active = well fitted inhibition curve with a large enough effect in the signal ratio in the repeat runs, not every such curve was filed as active; the % refers to the signal ratio)
Outline: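 ER-beta-UAS-bla HEK293T cells in 2% charcoal-stripped FBS medium treated with compound plus 1nM final 17-beta-estradiol for 16 hr at 37C. Beta-lactamase reporter read by FRET substrate fluorescence after 2 hours at room temperature.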

[18] = target: Androgen receptor (Homo sapiens) (UniProt P10275); experiment: qHTS assay to identify small molecule agonists of the androgen receptor (AR) signaling pathway in the presence of an antagonist (AID 1259381; calls by dose curve; note: nearly all actives have a fitted effect of over 15% in size)
Outline: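 Cells are MDA-kb2 (human breast carcinoma, MMTV-luc, AR/GR responsive). Nilutamide is present at 3.0uM final throughout; compounds are added at 15 concentrations and incubated 16hr at 37C before ONE-Glo luminescence detection.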

[19] = target: Thyrotropin receptor (Homo sapiens) (UniProt P16473); experiment: qHTS assay to identify small molecule antagonists of the thyroid stimulating hormone receptor (TSHR) signaling pathway (AID 1259385; calls by dose curve; note: nearly all actives have a fitted effect of over 20% in size)
Chain of Thyrotropin receptor (Homo sapiens) (P16473 whole entry, looked up): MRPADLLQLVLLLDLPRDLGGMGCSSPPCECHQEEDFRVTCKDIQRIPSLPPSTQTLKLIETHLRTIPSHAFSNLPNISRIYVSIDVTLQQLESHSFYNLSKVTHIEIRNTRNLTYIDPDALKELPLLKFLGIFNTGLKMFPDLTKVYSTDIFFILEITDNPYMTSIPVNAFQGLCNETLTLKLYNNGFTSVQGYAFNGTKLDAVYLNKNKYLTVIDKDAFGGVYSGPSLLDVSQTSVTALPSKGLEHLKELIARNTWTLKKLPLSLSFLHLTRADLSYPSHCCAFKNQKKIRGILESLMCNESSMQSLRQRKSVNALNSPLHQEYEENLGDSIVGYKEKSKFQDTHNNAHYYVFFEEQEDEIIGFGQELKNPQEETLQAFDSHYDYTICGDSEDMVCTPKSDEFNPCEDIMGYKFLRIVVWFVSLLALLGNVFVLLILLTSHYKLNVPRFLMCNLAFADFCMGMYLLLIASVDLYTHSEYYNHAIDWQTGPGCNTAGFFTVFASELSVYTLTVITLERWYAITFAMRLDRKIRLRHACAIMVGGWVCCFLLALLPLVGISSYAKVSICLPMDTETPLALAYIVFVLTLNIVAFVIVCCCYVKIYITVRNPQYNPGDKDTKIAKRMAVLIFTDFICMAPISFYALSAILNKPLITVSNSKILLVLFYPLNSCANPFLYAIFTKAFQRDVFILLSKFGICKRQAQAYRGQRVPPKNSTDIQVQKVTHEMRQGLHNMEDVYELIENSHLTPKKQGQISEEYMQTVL
Outline: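 TSHR-HEK293 cells (800/well) plated 18 h, then compounds with Ro20-1724 and TSH at 1.5 ng/mL final, 30 min at room temperature. cAMP quantified by HTRF (cAMP-d2/anti-cAMP-cryptate, 1 h); 15 concentrations in triplicate.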

SMILES | Potency [1] | Potency [2] | Potency [3] | Potency [4] | Potency [5] | Potency [6] | Potency [7] | Potency [8] | Potency [9] | Potency [10] | Potency [11] | Potency [12] | Potency [13] | outcome [14] | Potency [15] | Potency [16] | Potency [17] | Potency [18] | Potency [19]
CO[Si](CCCNCCNCCN)(OC)OC | inactive | inactive | inactive | inactive | inactive | inactive | inactive | inactive | inactive | inactive | inactive | inactive | inactive | inactive | inactive |  |  |  | 
CCOC(OCC)C(=O)c1ccccc1 | inactive | inactive | inactive | inactive | inactive | inactive | inactive | inactive | inactive | inactive | inactive | inactive | inactive |  | inactive | inactive | inactive | inactive | 
CCc1ccc(C)nc1 | inactive | inactive | inactive | inactive | inactive | inactive | inactive | inactive | inactive | inactive | inactive | inactive | inactive | inactive | inactive | inactive | inactive | inactive | 
c1cc(OCC2CO2)cc(OCC2CO2)c1 (stereo not given) | inactive | 48.2 µM (active) | 48.2 µM (active) |  | inactive | 21.5 µM (active) | 60.6 µM (active) | inactive | 19.2 µM (active) | inactive | inactive | inactive | inactive | inactive |  |  |  | inactive | inactive
C=CC(C)(CCC=C(C)C)OC(=O)/C=C/c1ccccc1 (stereo not given) | inactive | inactive | inactive | inactive | inactive | inactive | inactive |  |  | inactive | inactive | inactive | inactive | inactive | inactive | inactive | inactive | inactive | 
CCc1cccc(CC)c1NC(=O)C(=O)O | inactive | inactive | inactive | inactive | inactive | inactive | inactive | inactive |  | inactive |  | inactive | inactive | inactive | inactive |  |  | inactive | 
